Rows were chosen to be rich in hits. Some 3.5% of all compounds tested hit in one or more screens of this group.
FBW7 activator = activators of human E3 ligase FBW7; Q969H0; AlphaScreen FBW7–phospho-cyclin E peptide binding, activator screen; normalized activity (activation), % at 26.1 µM; 650,000 tested, 0.13% active; in the data active = normalized activity above about 1.9%;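 note: purified mutant Fbw7 with reduced substrate affinity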
TEAD-YAP inh = TEAD-YAP interaction inhibition; HEK-TIYL cells, TEAD-Gal4/YAP UAS-luciferase luminescence; inhibition, % at 9.12 µM; 640,000 tested, 1.4% active; AID 1259422; in the data active = inhibition above about 32%;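 note: 0% = median of test compound wells and 100% = reference inhibitor wells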
MITF inh = blocks human microphthalmia-associated transcription factor. inhibition, % at 2.6 µM. 650,000 tested, 0.91% active. O75030. AlphaScreen MITF homodimerization, bead proximity signal; in the data active = inhibition above about 50%;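 note: 0% = vehicle wells with protein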
GPR151 activ = activators of human GPR151. AID 1508602. Q8TDV0. PathHunter beta-arrestin GPR151 cells, luminescence. activation, % at 11.2 µM. 650,000 tested, 1% active; in the data active = activation above about 4.9%;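 note: 0% = median of compound wells and 100% = cells with positive control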
Target sequence (Q8TDV0 whole entry, looked up): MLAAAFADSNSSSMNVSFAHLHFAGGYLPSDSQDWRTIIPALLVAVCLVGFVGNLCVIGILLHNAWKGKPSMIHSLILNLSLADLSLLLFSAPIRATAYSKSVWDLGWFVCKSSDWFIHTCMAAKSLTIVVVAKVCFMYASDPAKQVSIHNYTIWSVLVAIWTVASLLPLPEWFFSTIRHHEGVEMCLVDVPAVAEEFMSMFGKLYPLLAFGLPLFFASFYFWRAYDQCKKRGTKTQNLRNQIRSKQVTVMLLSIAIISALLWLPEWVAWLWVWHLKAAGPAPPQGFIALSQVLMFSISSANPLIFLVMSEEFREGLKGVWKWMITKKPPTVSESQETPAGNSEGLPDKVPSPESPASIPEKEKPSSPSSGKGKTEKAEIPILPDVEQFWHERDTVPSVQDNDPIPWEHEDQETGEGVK
Starred values were filed as active, the others as inactive.

What do the screens show for `COc1cccc(S(=O)(=O)NCc2ccccn2)c1`?
FBW7 activator: 0.0; TEAD-YAP inh: 10.3; MITF inh: 8.8; GPR151 activ: -1.7

What do the screens show for `O=C(CN1Cc2ccccc2C1)N1CCCC(c2ncncc2-c2ccncc2)C1` (stereo not given)?
FBW7 activator: 3.3*; TEAD-YAP inh: 3.7; MITF inh: 16.4; GPR151 activ: 0.2

What do the screens show for `COc1cc(Nc2cc(C)nc(Nc3cc(OC)c(OC)c(OC)c3)n2)cc(OC)c1OC`?
FBW7 activator: -0.2; TEAD-YAP inh: 24.4; MITF inh: -4.0; GPR151 activ: 0.2

Results for COc1ccc(CC(=O)Nc2cccc(-c3nnc(-c4ccccc4)o3)c2)cc1OC ?
FBW7 activator: -0.1; TEAD-YAP inh: 52.8*; MITF inh: 23.4; GPR151 activ: 4.8

How did COc1ccc(CCNCc2ccc(N3CCOCC3)cc2)cc1 do in these assays?
FBW7 activator: 0.1; TEAD-YAP inh: 1.7; MITF inh: 53.2*; GPR151 activ: 2.7

Results for O=C(NCCc1ccco1)C(=O)NCC1CCCN1S(=O)(=O)c1ccccc1 (stereo not given) ?
FBW7 activator: 0.3; TEAD-YAP inh: 32.3*; MITF inh: 13.7; GPR151 activ: 0.9

Results for Cc1cc(S(=O)(=O)N2CCCc3ccccc32)ccc1-n1cnnn1 ?
FBW7 activator: 2.1*; TEAD-YAP inh: 3.4; MITF inh: 16.7; GPR151 activ: 0.2

What do the screens show for `CC(Nc1ncnc2ccccc12)c1ccccc1` (stereo not given)?
FBW7 activator: -0.3; TEAD-YAP inh: 56.0*; MITF inh: 2.1; GPR151 activ: 0.6

How did CCOc1ccc(-c2c(C#N)c(N)nc(SCC(=O)OCc3ccccc3)c2C#N)cc1 do in these assays?
FBW7 activator: -0.1; TEAD-YAP inh: 4.3; MITF inh: 5.3; GPR151 activ: 0.1

How did Oc1c(CN2CCOCC2)cc(Cl)c2cccnc12 do in these assays?
FBW7 activator: -0.1; TEAD-YAP inh: 50.3*; MITF inh: 64.1*; GPR151 activ: -0.9

Results for COc1cc(SC)ccc1C(=O)N1CCN(c2ccccc2OC)CC1 ?
FBW7 activator: 1.4; TEAD-YAP inh: 56.3*; MITF inh: 17.5; GPR151 activ: -0.5

What do the screens show for `Cc1ccc(C(=O)/C=C/Nc2cccc(O)c2)cc1`?
FBW7 activator: -0.2; TEAD-YAP inh: 92.4*; MITF inh: -1.9; GPR151 activ: -0.2

What do the screens show for `OCCOCCN1CCN(Cc2cccc3ccccc23)CC1`?
FBW7 activator: 0.0; TEAD-YAP inh: -1.3; MITF inh: 5.7; GPR151 activ: 0.8

Results for Cc1ccccc1CC1(CO)CCCN(Cc2ccc(OCCO)cc2)C1 (stereo not given) ?
FBW7 activator: 0.0; TEAD-YAP inh: 8.9; MITF inh: 14.1; GPR151 activ: -2.5

What do the screens show for `CCn1c(SCC(=O)N2CCCC2)nnc1-c1c[nH]c2ccccc12`?
FBW7 activator: -0.2; TEAD-YAP inh: 0.7; MITF inh: -6.7; GPR151 activ: 0.3

What do the screens show for `CCN(CC)C(=O)C1CCCN(Cc2cccc([N+](=O)[O-])c2)C1` (stereo not given)?
FBW7 activator: -0.1; TEAD-YAP inh: 4.7; MITF inh: 39.8; GPR151 activ: 3.0

Results for N/C(=N\OC(=O)c1ccc(Br)cc1)c1ccc([N+](=O)[O-])cc1 ?
FBW7 activator: -0.2; TEAD-YAP inh: -7.3; MITF inh: 6.5; GPR151 activ: -1.3

What do the screens show for `Oc1c(C(Nc2nccs2)c2cccnc2)ccc2cccnc12` (stereo not given)?
FBW7 activator: -0.4; TEAD-YAP inh: 66.8*; MITF inh: 89.3*; GPR151 activ: 0.6

How did CCNC(=O)C(=O)N/N=C/c1cc([N+](=O)[O-])ccc1O do in these assays?
FBW7 activator: -0.8; TEAD-YAP inh: 5.4; MITF inh: 73.6*; GPR151 activ: 0.9

How did COc1ccc(CCNc2cc(-c3c(C)nn(C)c3C)ncn2)cc1 do in these assays?
FBW7 activator: -0.2; TEAD-YAP inh: 9.9; MITF inh: 8.6; GPR151 activ: 1.3

Results for CCCc1ccc(-c2ccc(C(=O)Oc3ccccc3F)cc2)nc1 ?
FBW7 activator: 0.2; TEAD-YAP inh: 55.3*; MITF inh: 11.2; GPR151 activ: 4.6

How did Cc1ccc(C)n1-c1ccccc1N do in these assays?
FBW7 activator: 0.6; TEAD-YAP inh: 51.0*; MITF inh: -7.1; GPR151 activ: 1.5

Results for O=[N+]([O-])c1nn(-c2ccc(Cl)cc2)n(O)c1=Nc1ccccc1F ?
FBW7 activator: -0.4; TEAD-YAP inh: 37.8*; MITF inh: 0.5; GPR151 activ: -1.5

How did COc1cc(Nc2nc(Nc3ccccc3)nc3c2ncn3Cc2ccc(C(F)(F)F)cc2)cc(OC)c1OC do in these assays?
FBW7 activator: 0.0; TEAD-YAP inh: 3.5; MITF inh: 2.9; GPR151 activ: -0.5

What do the screens show for `O=C(COc1ccc(Br)cc1)NC1CCS(=O)(=O)C1` (stereo not given)?
FBW7 activator: 0.0; TEAD-YAP inh: 11.4; MITF inh: 11.9; GPR151 activ: 0.8

How did CCOc1ccc(NC(=O)c2cc(OC)c(OC)c(OC)c2)cc1 do in these assays?
FBW7 activator: -0.3; TEAD-YAP inh: 54.6*; MITF inh: -1.7; GPR151 activ: 1.1

What do the screens show for `C[C@@H]1C[C@@H]2O[C@H]2C=CC=CC(=O)Cc2c(Cl)c(O)cc(O)c2C(=O)O1`?
FBW7 activator: -0.2; TEAD-YAP inh: 51.8*; MITF inh: -10.1; GPR151 activ: -0.7

What do the screens show for `O=C(Nc1noc2ccccc12)c1cccc(F)c1`?
FBW7 activator: 0.0; TEAD-YAP inh: -17.3; MITF inh: -4.2; GPR151 activ: -4.1

Results for O=c1oc2ccc([N+](=O)[O-])cc2cc1-c1ccccn1 ?
FBW7 activator: -0.2; TEAD-YAP inh: 4.2; MITF inh: -1.0; GPR151 activ: -0.7

How did c1ccc(Nc2nc(Nc3ccncn3)nc3c2ncn3-c2ccsc2)cc1 do in these assays?
FBW7 activator: 0.1; TEAD-YAP inh: -60.7; MITF inh: 0.7; GPR151 activ: 3.0

How did COc1ccc(S(=O)(=O)Oc2c(C=O)cccc2OC)cc1 do in these assays?
FBW7 activator: -0.1; TEAD-YAP inh: 46.2*; MITF inh: -7.5; GPR151 activ: -0.4

Results for COC(CNC(=O)Cn1nnnc1CN1CCC(C)CC1)c1cccs1 (stereo not given) ?
FBW7 activator: -0.1; TEAD-YAP inh: 0.0; MITF inh: 0.8; GPR151 activ: 1.1

How did CCOc1ccccc1C(=O)Nc1cccc(C(F)(F)F)c1 do in these assays?
FBW7 activator: -0.1; TEAD-YAP inh: 17.4; MITF inh: 8.7; GPR151 activ: -1.2

What do the screens show for `CN1CCN(c2nc(Nc3ccc(F)cc3)c3nccnc3n2)CC1`?
FBW7 activator: 0.0; TEAD-YAP inh: -2.8; MITF inh: -2.0; GPR151 activ: -0.6
